# Assay results from PubChem BioAssay (EPA / NIEHS).
# The source made the active and inactive calls. Rule for the calls: active = hit-call score of the fitted dose curve at least 0.9, where 1 is the maximum; inactive = score below 0.9.
# Legend:
# Details in all cases: mRNA level, 48 h; actives raise or lower the signal
# [1] = read-out: Fatty Acid-Binding Protein 1 (FABP1), FABP1 (gene 2168); assay: LTEA_HepaRG_FABP1: Life Technologies and Expression Analysis (LTEA) Assay for Fatty Acid-Binding Protein 1 (FABP1) using HepaRG (AID 2283494)
# Method in brief: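 Differentiated human HepaRG cells were exposed in duplicate for 48 h in serum-free induction medium to 8-point half-log concentration series topping at 100 uM in 0.5% DMSO. FABP1 mRNA measured by TaqMan qRT-PCR, normalized to ACTB/GAPDH/POLR2A; bidirectional fit versus DMSO.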
# [2] = read-out: Glutathione S-Transferase (GSTA2), GSTA2 (gene 2939); assay: LTEA_HepaRG_GSTA2: Life Technologies and Expression Analysis (LTEA) Assay for Glutathione S-Transferase (GSTA2) using HepaRG (AID 2283497)
# Method in brief: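 Human HepaRG cells, plated 48 h, then exposed in serum-free induction medium for 48 h to eight half-log concentrations up to 100 uM in 0.5% DMSO, duplicate. GSTA2 mRNA by qRT-PCR, normalized to ACTB/GAPDH/POLR2A; bidirectional fit versus DMSO.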
# [3] = read-out: Glutamate-cysteine ligase catalytic (GCLC), GCLC (gene 2729); assay: LTEA_HepaRG_GCLC: Life Technologies and Expression Analysis (LTEA) Assay for Glutamate-cysteine ligase catalytic (GCLC) using HepaRG (AID 2283498)
# Method in brief: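 Differentiated human HepaRG cells, plated 48 h then switched to serum-free induction medium, were exposed in duplicate for 48 h to 8 half-log concentrations topping at 100 uM in 0.5% DMSO. GCLC mRNA was quantified by qRT-PCR against ACTB, GAPDH and POLR2A.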
# [4] = read-out: growth arrest and DNA damage 45 (GADD45G), GADD45G (gene 10912); assay: LTEA_HepaRG_GADD45G: Life Technologies and Expression Analysis (LTEA) Assay for growth arrest and DNA damage 45 (GADD45G) using HepaRG (AID 2283499)
# Method in brief: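 GADD45G transcript level by qRT-PCR (housekeeping-normalized: ACTB, GAPDH, POLR2A) after 48 h chemical treatment of a single HepaRG lot in serum-free induction medium; eight-point half-log series up to 100 uM in 0.5% DMSO, duplicates, up- or down-regulation scored.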
# [5] = read-out: Glutamate-cysteine ligase regulatory (GCLM), GCLM (gene 2730); assay: LTEA_HepaRG_GCLM: Life Technologies and Expression Analysis (LTEA) Assay for Glutamate-cysteine ligase regulatory (GCLM) using HepaRG (AID 2283500)
# Method in brief: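 Human liver HepaRG cultures receive test chemicals for 48 hours at up to 100 uM in 0.5% DMSO. GCLM expression is measured by qRT-PCR and analysed for increases or decreases against vehicle.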
# [6] = read-out: Glutathione S-transferase M3 (GSTM3), GSTM3 (gene 2947); assay: LTEA_HepaRG_GSTM3: Life Technologies and Expression Analysis (LTEA) Assay for Glutathione S-transferase M3 (GSTM3) using HepaRG (AID 2283501)
# Method in brief: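 GSTM3 transcript levels came from Fluidigm TaqMan qRT-PCR normalized to three housekeeping genes, fitted in both directions against DMSO. HepaRG cultures received chemicals for 48 h in serum-free induction medium (0.5% DMSO), 8 half-log concentrations up to 100 uM, duplicate.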
# [7] = read-out: Heat shock 70 kDa protein 1 (HSPA1A), gene 3303; assay: LTEA_HepaRG_HSPA1A: Life Technologies and Expression Analysis (LTEA) Assay for Heat shock 70 kDa protein 1 (HSPA1A) using HepaRG (AID 2283502)
# Method in brief: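 HSPA1A induction in human HepaRG liver cells is measured after 48 h of chemical treatment (100 uM maximum, 0.5% DMSO vehicle). Expression comes from qRT-PCR normalized to endogenous controls.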
# [8] = read-out: 3-Hydroxy-3-Methylglutaryl-CoA Synthase 2 (HMGCS2), HMGCS2 (gene 3158); assay: LTEA_HepaRG_HMGCS2: Life Technologies and Expression Analysis (LTEA) Assay for 3-Hydroxy-3-Methylglutaryl-CoA Synthase 2 (HMGCS2) using HepaRG (AID 2283504)
# Method in brief: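 Readout is HMGCS2 transcript by qRT-PCR, housekeeping-normalised (ACTB/GAPDH/POLR2A) and fitted bidirectionally against 0.5% DMSO. Differentiated HepaRG cells received chemicals 48 h, duplicate wells, eight half-log concentrations topping at 100 uM.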
# HGF (gene 3082) = assay: LTEA_HepaRG_HGF: Life Technologies and Expression Analysis (LTEA) Assay for Hepatocyte Growth Facto (HGF) using HepaRG (AID 2283505)
# Method in brief: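 HGF transcript was quantified by TaqMan qRT-PCR against three housekeeping genes after 48 h treatment of HepaRG cells. Exposure ran in duplicate over eight half-log steps topping at 100 uM in 0.5% DMSO vehicle.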
# [9] = read-out: Insulin Like Growth Factor 1 (IGF1), IGF1 (gene 3479); assay: LTEA_HepaRG_IGF1: Life Technologies and Expression Analysis (LTEA) Assay for Insulin Like Growth Factor 1 (IGF1) using HepaRG (AID 2283506)
# Method in brief: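 Using human HepaRG liver cells, IGF1 transcript induction or suppression is measured 48 h after dosing across eight concentrations capped at 100 uM. Values derive from bidirectional concentration-response fitting with DMSO as baseline.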
# [10] = read-out: Intercellular Adhesion Molecule 1 (ICAM1), ICAM1 (gene 3383); assay: LTEA_HepaRG_ICAM1: Life Technologies and Expression Analysis (LTEA) Assay for Intercellular Adhesion Molecule 1 (ICAM1) using HepaRG (AID 2283507)
# Method in brief: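 ICAM1 transcript levels measured by qRT-PCR, normalized to three housekeeping genes (ACTB, GAPDH, POLR2A), after 48 h chemical exposure of HepaRG cells. Duplicate eight-point half-log series from 100 uM in 0.5% DMSO; gain or loss fitted against vehicle.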
# [11] = read-out: Insulin-like growth factor-binding protein 1 (IGFBP1), IGFBP1 (gene 3484); assay: LTEA_HepaRG_IGFBP1: Life Technologies and Expression Analysis (LTEA) Assay for Insulin-like growth factor-binding protein 1 (IGFBP1) using HepaRG (AID 2283508)
# Method in brief: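 Read-out is qRT-PCR transcript level normalized to three housekeeping genes, fitted in both directions against 0.5% DMSO. Differentiated HepaRG cells received eight half-log concentrations (top 100 uM) in duplicate for 48 h in serum-free induction medium.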
# [12] = read-out: Interleukin 6 (IL6), IL6 (gene 3569); assay: LTEA_HepaRG_IL6: Life Technologies and Expression Analysis (LTEA) Assay for Interleukin 6 (IL6) using HepaRG (AID 2283509)
# Method in brief: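 Differentiated human HepaRG cells, plated 48 h then switched to serum-free induction medium, were exposed in duplicate for 48 h to eight half-log concentrations up to 100 uM in 0.5% DMSO. IL6 mRNA measured by qRT-PCR, normalized to ACTB/GAPDH/POLR2A.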
# [13] = read-out: Potassium channel subfamily K member 1 (KCNK1), KCNK1 (gene 3775); assay: LTEA_HepaRG_KCNK1: Life Technologies and Expression Analysis (LTEA) Assay for Potassium channel subfamily K member 1 (KCNK1) using HepaRG (AID 2283511)
# Method in brief: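 Differentiated human HepaRG cells in serum-free induction medium were exposed in duplicate for 48 h to 8 half-log concentrations up to 100 uM in 0.5% DMSO. KCNK1 mRNA was measured by TaqMan qRT-PCR, normalized to ACTB, GAPDH and POLR2A, and fitted bidirectionally versus DMSO.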
# [14] = read-out: Keratin 19 (KRT19), KRT19 (gene 3880); assay: LTEA_HepaRG_KRT19: Life Technologies and Expression Analysis (LTEA) Assay for Keratin 19 (KRT19) using HepaRG (AID 2283512)
# Method in brief: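 KRT19 transcript measured by TaqMan qRT-PCR, referenced to three housekeeping genes, after HepaRG cells received test chemicals for 48 h. Eight half-log concentrations, top 100 uM, 0.5% DMSO vehicle; increases and decreases both fitted.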
# [15] = read-out: JUN Transcription Factor, JUN (gene 3725); assay: LTEA_HepaRG_JUN: Life Technologies and Expression Analysis (LTEA) Assay for JUN Transcription Factor using HepaRG (AID 2283513)
# Method in brief: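 Human HepaRG liver cells receive test chemicals in 0.5% DMSO for 48 h across an eight-point range topping at 100 uM. Expression changes in JUN are scored in both directions against the DMSO vehicle.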
# [16] = read-out: Cytochrome P450 4A22 (Homo sapiens) (UniProt Q5TCH4); assay: LTEA_HepaRG_CYP4A22: Life Technologies and Expression Analysis (LTEA) Assay for Cytochrome P450 4A22 (CYP4A22) using HepaRG (AID 2283495)
# Method in brief: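 Gene expression measured by qRT-PCR against three housekeeping genes (ACTB, GAPDH, POLR2A), with gain or loss fitted relative to 0.5% DMSO vehicle. HepaRG cultures received 48 h chemical treatment, top concentration 100 uM, half-log steps, duplicate wells.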
# [17] = read-out: Cytochrome P450 7A1 (Homo sapiens) (UniProt P22680); assay: LTEA_HepaRG_CYP7A1: Life Technologies and Expression Analysis (LTEA) Assay for Cytochrome P450 7A1 (CYP7A1) using HepaRG (AID 2283496)
# Method in brief: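 Gene expression endpoint in human HepaRG liver cells treated for 48 h with test chemicals (up to 100 uM, 0.5% DMSO). Values come from bidirectional concentration-response fitting versus DMSO.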
# [18] = read-out: Hypoxia-inducible factor 1-alpha (Homo sapiens) (UniProt Q16665); assay: LTEA_HepaRG_HIF1A: Life Technologies and Expression Analysis (LTEA) Assay for Hypoxia-inducible factor 1 (HIF1A) Trancription factor using HepaRG (AID 2283503)
# Method in brief: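 HepaRG, 48 h exposure, 8-pt half-log series from 100 uM, 0.5% DMSO vehicle, duplicates. Readout: HIF1A transcript by qRT-PCR (Fluidigm array), housekeeping-normalised. Bidirectional curve fit vs DMSO baseline.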
# [19] = read-out: Interleukin 6 Receptor (IL6R), IL6R (gene 3570); assay: LTEA_HepaRG_IL6R: Life Technologies and Expression Analysis (LTEA) Assay for Interleukin 6 Receptor (IL6R) using HepaRG (AID 2283510)
# Method in brief: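 Concentration-response in human liver HepaRG cells: eight concentrations from 100 uM downward by half-logs, 48 h exposure, 0.5% DMSO vehicle. IL6R mRNA change measured by qRT-PCR and fitted in both directions relative to vehicle.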
# Sequence of Hypoxia-inducible factor 1-alpha (Homo sapiens) (Q16665 whole entry, looked up): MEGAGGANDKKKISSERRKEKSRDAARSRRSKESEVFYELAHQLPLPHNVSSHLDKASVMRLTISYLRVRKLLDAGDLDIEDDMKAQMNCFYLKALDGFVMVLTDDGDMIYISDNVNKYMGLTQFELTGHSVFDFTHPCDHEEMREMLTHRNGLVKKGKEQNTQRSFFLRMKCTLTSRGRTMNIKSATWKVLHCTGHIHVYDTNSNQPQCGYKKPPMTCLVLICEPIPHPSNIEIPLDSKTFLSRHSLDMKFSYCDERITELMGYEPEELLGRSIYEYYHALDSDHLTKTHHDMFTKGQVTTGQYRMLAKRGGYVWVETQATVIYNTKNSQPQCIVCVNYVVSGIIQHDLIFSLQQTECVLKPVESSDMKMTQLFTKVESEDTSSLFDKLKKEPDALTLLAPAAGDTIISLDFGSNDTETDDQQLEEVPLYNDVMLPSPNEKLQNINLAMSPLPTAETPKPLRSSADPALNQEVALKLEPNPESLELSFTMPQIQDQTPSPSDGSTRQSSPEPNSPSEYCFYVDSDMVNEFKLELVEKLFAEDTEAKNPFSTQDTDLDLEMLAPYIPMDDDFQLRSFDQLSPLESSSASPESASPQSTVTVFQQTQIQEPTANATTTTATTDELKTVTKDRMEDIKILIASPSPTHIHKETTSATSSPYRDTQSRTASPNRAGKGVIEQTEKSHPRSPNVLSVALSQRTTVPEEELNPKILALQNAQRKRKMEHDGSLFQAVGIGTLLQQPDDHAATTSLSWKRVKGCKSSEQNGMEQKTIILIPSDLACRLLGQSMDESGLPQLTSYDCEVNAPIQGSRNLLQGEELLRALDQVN
smiles,measurement,setting,value
O=C(O)[C@H](O)[C@@H](O)C(=O)O,outcome,[1],inactive
same,outcome,[2],inactive
same,outcome,[3],inactive
same,outcome,[4],inactive
same,outcome,[5],inactive
same,outcome,[6],inactive
same,outcome,[7],inactive
same,outcome,[8],inactive
same,outcome,HGF (gene 3082),inactive
same,outcome,[9],inactive
same,outcome,[10],inactive
same,outcome,[11],inactive
same,outcome,[12],inactive
same,outcome,[13],inactive
same,outcome,[14],inactive
same,outcome,[15],inactive
CCN(CC)C(=S)SSC(=S)N(CC)CC,outcome,[16],inactive
same,outcome,[17],inactive
same,outcome,[2],inactive
same,outcome,[3],inactive
same,outcome,[4],inactive
same,outcome,[5],inactive
same,outcome,[6],inactive
same,outcome,[7],inactive
same,outcome,[8],inactive
same,outcome,[9],inactive
same,outcome,[10],inactive
same,outcome,[11],inactive
same,outcome,[12],inactive
same,outcome,[13],inactive
same,outcome,[14],inactive
same,outcome,[15],inactive
c1ccc2c(c1)-c1cccc3c1c-2cc1ccccc13,AC50,[1],19.1 µM (active)
same,AC50,[16],29.1 µM (active)
same,AC50,[2],17.9 µM (active)
same,outcome,[3],inactive
same,AC50,[4],14 µM (active)
same,outcome,[5],inactive
same,AC50,[7],18.5 µM (active)
same,outcome,[18],inactive
same,AC50,[8],16.1 µM (active)
same,AC50,HGF (gene 3082),50 µM (active)
same,AC50,[9],16 µM (active)
same,outcome,[10],inactive
same,AC50,[11],2.54 µM (active)
same,outcome,[12],inactive
same,AC50,[19],11.1 µM (active)
same,outcome,[13],inactive
same,AC50,[14],1.4 µM (active)
same,outcome,[15],inactive
Cc1nc(-c2ccccn2)ncc1C(=O)Nn1cc(C)c2cc(F)ccc21,AC50,[1],6.97 µM (active)
same,AC50,[16],51.4 µM (active)
same,AC50,[2],65.5 µM (active)
same,outcome,[3],inactive
same,outcome,[4],inactive
same,outcome,[5],inactive
same,outcome,[6],inactive
same,outcome,[7],inactive
same,AC50,[18],81 µM (active)
same,AC50,[8],66.8 µM (active)
same,AC50,HGF (gene 3082),65.1 µM (active)
same,outcome,[9],inactive
same,outcome,[10],inactive
same,outcome,[11],inactive
same,outcome,[12],inactive
same,outcome,[13],inactive
same,outcome,[14],inactive
same,outcome,[15],inactive
CCn1nc(C)c2c1C(=O)NCC(c1ccc(O)cc1)=N2,outcome,[1],inactive
same,AC50,[16],33.9 µM (active)
same,outcome,[2],inactive
same,outcome,[3],inactive
same,outcome,[4],inactive
same,outcome,[5],inactive
same,outcome,[6],inactive
same,outcome,[7],inactive
same,outcome,[18],inactive
same,outcome,[8],inactive
same,outcome,HGF (gene 3082),inactive
same,outcome,[9],inactive
same,outcome,[10],inactive
same,outcome,[11],inactive
same,outcome,[12],inactive
same,outcome,[13],inactive
same,AC50,[14],1.84 µM (active)
same,outcome,[15],inactive
OCCNCCO,AC50,[1],45.6 µM (active)
same,outcome,[16],inactive
same,AC50,[2],63.4 µM (active)
same,outcome,[3],inactive
same,outcome,[4],inactive
same,outcome,[5],inactive
same,outcome,[6],inactive
same,outcome,[7],inactive
same,AC50,[18],50 µM (active)
same,AC50,[8],75 µM (active)
same,outcome,HGF (gene 3082),inactive
same,outcome,[9],inactive
same,outcome,[10],inactive
same,outcome,[11],inactive
same,outcome,[12],inactive
same,outcome,[13],inactive
same,AC50,[14],50 µM (active)
same,outcome,[15],inactive
O=C(O)c1cccc(C(=O)O)c1,outcome,[16],inactive
same,outcome,[17],inactive
same,outcome,[2],inactive
same,outcome,[3],inactive
same,outcome,[4],inactive
same,outcome,[5],inactive
same,outcome,[6],inactive
same,outcome,[7],inactive
same,outcome,[18],inactive
same,outcome,[8],inactive
same,outcome,HGF (gene 3082),inactive
same,outcome,[9],inactive
same,outcome,[10],inactive
same,outcome,[11],inactive
same,outcome,[12],inactive
same,outcome,[13],inactive
same,outcome,[14],inactive
same,outcome,[15],inactive
